The source of these data is the supplement of paper PMC10849652.

Holding throughout (experiment): log2 fold change, soluble protein after heating vs DMSO (PISA); higher = thermal stabilisation; K562 lysate, 10 uM; active = over 0.2 and 3.5 SD of the protein, either way, in both replicates (recomputed)
Compound in experiment [1]: C1=CC=C(C=C1)[C@H](COC2=CC3=C(C=C2)NC(=O)N3)NC(=O)C4=CC=CN(C4=O)CC5=CC(=C(C=C5)F)F
Summed up: (§1)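 Thermal stability, expressed as log-two fold change relative to solvent controls, is given from duplicates. Crude K562 extract in PBS pH 7.4 with 1 mM MgCl2, at 1 mg/mL protein, was treated with 10 μM compound for 30 min and heated in aliquots for 3 min across 48°C-58°C. After pooling, adjustment to 0.5% NP-40 at 4°C and centrifugation at 21,000xg for 90 min, supernatant protein was measured by TMTpro 16plex LC-MS/MS with channel sums equalised.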

Compound in experiment [2]: CC1=C(SC2=C1C(=N[C@H](C3=NN=C(N32)C)CC(=O)N)C4=CC=C(C=C4)Cl)C
Summed up: as §1

Compound in experiment [3]: CC1=C2C(=CC=C1)N=C(N(C2=O)C3=CC=CC=C3C)CN4C=NC5=C(N=CN=C54)N
Summed up: as §1

Compound in experiment [4]: Cc1sc2c(c1C)C(c1ccc(Cl)cc1)=N[C@@H](CC(=O)OC(C)(C)C)c1nnc(C)n1-2
In a few lines:
as §1

Compound in experiment [5]: c1ccc([C@@H]2C[C@H]2NC2CCNCC2)cc1
In a few lines:
as §1

The full data set covers some 8,800 targets. This sample favours those with a hit. About 0.5% of all pairs of compound and target were hits. Values without a mark were called inactive.

Sequence of UniProt Q16512 (Q16512 whole entry, looked up): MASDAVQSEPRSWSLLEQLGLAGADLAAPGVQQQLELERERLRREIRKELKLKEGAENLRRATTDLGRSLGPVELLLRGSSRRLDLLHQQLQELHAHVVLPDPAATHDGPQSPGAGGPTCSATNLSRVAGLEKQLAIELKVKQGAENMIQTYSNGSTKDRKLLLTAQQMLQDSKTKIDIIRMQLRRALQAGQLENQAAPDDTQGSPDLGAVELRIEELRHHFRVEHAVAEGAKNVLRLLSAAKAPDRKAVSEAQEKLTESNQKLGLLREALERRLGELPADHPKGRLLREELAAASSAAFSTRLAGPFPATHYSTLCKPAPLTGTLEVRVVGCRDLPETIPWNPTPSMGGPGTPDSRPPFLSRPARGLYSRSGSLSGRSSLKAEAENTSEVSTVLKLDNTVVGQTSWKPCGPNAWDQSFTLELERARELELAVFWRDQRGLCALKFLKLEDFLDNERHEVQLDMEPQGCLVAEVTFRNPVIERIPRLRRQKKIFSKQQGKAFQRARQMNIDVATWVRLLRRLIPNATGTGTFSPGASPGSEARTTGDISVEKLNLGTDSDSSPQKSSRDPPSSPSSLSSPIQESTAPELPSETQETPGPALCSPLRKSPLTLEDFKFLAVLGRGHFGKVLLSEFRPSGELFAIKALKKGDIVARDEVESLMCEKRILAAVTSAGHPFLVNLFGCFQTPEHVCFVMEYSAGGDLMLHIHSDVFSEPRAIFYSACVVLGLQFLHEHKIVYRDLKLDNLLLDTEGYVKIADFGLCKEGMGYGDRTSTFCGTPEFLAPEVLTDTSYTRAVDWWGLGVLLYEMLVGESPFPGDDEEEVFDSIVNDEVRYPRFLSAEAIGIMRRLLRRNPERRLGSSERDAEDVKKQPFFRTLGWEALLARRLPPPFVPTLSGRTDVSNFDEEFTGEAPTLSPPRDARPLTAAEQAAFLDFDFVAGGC
Sequence of UniProt P42356 (P42356 whole entry, looked up): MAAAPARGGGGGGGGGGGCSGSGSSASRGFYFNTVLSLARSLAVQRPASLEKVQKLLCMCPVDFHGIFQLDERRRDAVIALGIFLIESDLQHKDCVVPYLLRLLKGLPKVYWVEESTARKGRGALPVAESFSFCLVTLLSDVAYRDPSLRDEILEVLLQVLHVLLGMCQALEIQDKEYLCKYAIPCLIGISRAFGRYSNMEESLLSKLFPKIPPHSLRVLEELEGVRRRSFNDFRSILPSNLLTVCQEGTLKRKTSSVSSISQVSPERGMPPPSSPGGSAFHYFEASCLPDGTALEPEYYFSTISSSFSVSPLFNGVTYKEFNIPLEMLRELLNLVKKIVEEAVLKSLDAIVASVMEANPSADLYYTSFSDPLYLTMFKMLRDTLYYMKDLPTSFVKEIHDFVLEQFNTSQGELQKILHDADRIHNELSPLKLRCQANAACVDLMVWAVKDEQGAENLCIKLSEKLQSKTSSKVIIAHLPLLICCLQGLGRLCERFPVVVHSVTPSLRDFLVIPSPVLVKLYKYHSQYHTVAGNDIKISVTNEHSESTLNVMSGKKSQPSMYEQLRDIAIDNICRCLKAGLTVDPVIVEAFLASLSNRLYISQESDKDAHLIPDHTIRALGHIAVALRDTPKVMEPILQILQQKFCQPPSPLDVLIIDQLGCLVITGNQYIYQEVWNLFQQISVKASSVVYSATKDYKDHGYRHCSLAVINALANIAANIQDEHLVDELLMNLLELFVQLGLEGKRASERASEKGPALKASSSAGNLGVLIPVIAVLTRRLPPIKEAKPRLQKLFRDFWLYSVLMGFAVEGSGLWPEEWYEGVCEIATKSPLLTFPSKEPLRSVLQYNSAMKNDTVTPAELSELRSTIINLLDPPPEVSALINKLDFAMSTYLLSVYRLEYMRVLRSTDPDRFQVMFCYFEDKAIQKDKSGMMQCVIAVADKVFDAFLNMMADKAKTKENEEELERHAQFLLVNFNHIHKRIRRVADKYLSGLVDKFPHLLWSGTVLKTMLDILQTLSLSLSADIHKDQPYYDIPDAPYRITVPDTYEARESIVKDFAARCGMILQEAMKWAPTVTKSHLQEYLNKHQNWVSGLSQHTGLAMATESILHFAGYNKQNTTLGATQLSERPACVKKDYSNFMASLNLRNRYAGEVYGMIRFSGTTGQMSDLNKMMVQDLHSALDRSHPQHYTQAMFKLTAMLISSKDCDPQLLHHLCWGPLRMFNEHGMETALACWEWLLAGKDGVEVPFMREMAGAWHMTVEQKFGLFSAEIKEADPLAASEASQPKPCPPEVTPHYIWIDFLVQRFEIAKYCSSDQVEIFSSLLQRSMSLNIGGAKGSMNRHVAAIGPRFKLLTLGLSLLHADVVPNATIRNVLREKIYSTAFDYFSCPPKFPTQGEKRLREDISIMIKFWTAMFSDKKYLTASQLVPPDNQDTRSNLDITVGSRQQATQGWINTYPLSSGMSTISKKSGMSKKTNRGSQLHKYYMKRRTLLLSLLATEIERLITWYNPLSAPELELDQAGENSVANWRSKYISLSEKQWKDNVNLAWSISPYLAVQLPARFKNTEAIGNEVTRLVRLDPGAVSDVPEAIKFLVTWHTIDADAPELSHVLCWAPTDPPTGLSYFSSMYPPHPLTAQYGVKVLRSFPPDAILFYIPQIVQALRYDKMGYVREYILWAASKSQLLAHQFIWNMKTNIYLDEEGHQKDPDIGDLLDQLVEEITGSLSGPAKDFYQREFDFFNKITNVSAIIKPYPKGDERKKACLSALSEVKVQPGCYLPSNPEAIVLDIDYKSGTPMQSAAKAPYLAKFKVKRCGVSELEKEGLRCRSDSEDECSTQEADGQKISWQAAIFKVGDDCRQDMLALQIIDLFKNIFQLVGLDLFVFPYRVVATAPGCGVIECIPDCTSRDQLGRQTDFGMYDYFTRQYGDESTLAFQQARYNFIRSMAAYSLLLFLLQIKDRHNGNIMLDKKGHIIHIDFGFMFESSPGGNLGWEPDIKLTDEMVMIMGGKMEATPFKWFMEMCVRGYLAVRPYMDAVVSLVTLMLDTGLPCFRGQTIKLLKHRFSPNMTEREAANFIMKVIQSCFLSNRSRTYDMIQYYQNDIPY
Sequence of UniProt Q8TBX8 (Q8TBX8 whole entry, looked up): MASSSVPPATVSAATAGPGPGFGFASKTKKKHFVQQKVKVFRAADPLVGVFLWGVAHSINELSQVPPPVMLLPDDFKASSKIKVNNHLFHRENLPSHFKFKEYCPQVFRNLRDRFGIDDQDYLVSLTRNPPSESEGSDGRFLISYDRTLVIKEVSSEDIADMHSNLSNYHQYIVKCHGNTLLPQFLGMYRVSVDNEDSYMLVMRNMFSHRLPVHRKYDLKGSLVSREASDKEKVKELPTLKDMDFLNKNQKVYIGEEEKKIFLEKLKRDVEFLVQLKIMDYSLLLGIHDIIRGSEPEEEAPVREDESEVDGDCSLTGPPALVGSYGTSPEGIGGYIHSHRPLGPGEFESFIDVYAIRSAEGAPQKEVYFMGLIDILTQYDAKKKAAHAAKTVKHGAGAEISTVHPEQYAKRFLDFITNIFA
Sequence of UniProt Q8N8N7 (Q8N8N7 whole entry, looked up): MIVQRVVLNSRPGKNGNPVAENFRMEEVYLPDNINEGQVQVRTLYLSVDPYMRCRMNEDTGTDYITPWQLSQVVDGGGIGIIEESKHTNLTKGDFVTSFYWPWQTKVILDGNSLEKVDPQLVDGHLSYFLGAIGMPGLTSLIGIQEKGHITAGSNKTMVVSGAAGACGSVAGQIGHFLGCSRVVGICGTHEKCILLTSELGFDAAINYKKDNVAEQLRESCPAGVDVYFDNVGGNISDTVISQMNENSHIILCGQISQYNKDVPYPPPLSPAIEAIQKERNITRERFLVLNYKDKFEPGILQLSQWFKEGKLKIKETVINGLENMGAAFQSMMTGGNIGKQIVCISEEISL
Sequence of UniProt P06454 (P06454 whole entry, looked up): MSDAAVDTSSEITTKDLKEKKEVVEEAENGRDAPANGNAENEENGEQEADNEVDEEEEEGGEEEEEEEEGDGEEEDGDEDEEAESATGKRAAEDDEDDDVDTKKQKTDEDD
Sequence of UniProt O00541 (O00541 whole entry, looked up): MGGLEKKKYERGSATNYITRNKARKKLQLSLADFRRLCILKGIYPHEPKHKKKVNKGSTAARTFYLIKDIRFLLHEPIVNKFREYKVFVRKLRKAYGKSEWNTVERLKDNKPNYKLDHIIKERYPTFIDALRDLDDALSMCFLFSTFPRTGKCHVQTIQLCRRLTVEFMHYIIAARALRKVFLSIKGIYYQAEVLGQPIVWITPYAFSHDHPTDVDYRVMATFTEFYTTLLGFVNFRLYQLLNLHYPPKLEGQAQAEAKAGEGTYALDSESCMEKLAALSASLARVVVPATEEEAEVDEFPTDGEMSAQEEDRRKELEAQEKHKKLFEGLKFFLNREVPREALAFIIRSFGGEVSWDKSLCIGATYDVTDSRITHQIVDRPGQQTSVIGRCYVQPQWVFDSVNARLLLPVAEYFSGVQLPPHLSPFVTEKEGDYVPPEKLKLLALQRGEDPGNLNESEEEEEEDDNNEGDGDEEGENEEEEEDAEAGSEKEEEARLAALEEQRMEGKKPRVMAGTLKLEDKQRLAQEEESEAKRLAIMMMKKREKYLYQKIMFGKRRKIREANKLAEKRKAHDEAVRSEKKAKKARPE
Sequence of UniProt P31323 (P31323 whole entry, looked up): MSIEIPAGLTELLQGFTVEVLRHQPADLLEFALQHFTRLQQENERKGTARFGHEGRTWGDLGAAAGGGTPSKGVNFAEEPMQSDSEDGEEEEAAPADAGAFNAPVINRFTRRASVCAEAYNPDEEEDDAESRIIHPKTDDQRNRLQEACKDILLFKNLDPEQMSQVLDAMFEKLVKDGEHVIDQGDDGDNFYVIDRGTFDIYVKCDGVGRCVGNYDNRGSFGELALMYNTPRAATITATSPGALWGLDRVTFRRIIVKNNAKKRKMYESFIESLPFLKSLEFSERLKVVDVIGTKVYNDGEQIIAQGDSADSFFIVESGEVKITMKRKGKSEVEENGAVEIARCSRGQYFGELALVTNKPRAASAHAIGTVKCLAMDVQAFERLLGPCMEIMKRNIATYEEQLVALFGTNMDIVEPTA

Take PIK3CG (UniProt P48736): the log2 fold change in experiment [1] was -0.076; in experiment [2], -0.065; in experiment [3], 0.109; in experiment [4] it was -0.047; in experiment [5], -0.105.
With PRAME (UniProt P78395), the log2 fold change is -0.009 in experiment [1]; 0.014 in experiment [2]; 0.014 in experiment [3]; -0.008 in experiment [4]; 0.026 in experiment [5].
PI4KA (UniProt P42356): the log2 fold change was -0.08 in experiment [1]; -0.012 in experiment [2]; 0.057 in experiment [3]; -0.019 in experiment [4]; -0.018 in experiment [5].
The matching figures for PTPN23 (UniProt Q9H3S7): -0.033, 0.011, 0.007, 0.024 and 0.
The matching figures for PIP4K2A (UniProt P48426): -0.093, -0.053, -0.041, -0.05 and -0.106.
Turning to PIP4K2C (UniProt Q8TBX8), the log2 fold change in experiment [1] is -0.12; in experiment [2], -0.062; in experiment [3], -0.113; in experiment [4], -0.023; in experiment [5], -0.011.
In the same order, the values of POLR2G (UniProt P62487) are 0.018, 0.021, -0.003, 0.007 and -0.108.
In the same order, the values of POLR3E (UniProt Q9NVU0) are -0.031, -0.003, -0.001, -0.002 and -0.012.
In the same order, the values of PPIL2 (UniProt Q13356) are 0.036, 0.005, 0.029, 0.082 and 0.011.
Consider PEF1 (UniProt Q9UBV8), for which the log2 fold change in experiment [1] is 0.016; in experiment [2] it was -0.039; in experiment [3], 0.055; in experiment [4] it was 0.048; in experiment [5] it was -0.031.
In the case of PRKAR2B (UniProt P31323), the log2 fold change in experiment [1] was -0.028; in experiment [2], 0.018; in experiment [3], 0.011; in experiment [4], -0.002; in experiment [5], 0.068.
In the same order, the values of PRPH isoform 2 (UniProt P41219) are 0.002, -0.006, 0.03, -0.059 and 0.119.
The matching figures for PDIA4 (UniProt P13667): -0.004, -0.006, -0.009, 0.002 and 0.037.
The matching figures for PIR (UniProt O00625): -0.013, 0.017, 0.026, 0.009 and 0.06.
As to PTMA (UniProt P06454), the log2 fold change in experiment [1] was 0.015; in experiment [2] it was 0.018; in experiment [3] it was 0.01; in experiment [4], -0.004; in experiment [5], 0.241.
In the same order, the values of PTGR2 (UniProt Q8N8N7) are 0.009, 0.039, -0.003, -0.048 and -0.004.
The matching figures for PPOX (UniProt P50336): 0.579 (active), 0.012, -0.009, -0.02 and -0.023.
The matching figures for PPCDC (UniProt Q96CD2): -0.02, 0.034, -0.054, -0.074 and -0.191.
Turning to PKN1 isoform 2 (UniProt Q16512), the log2 fold change is -0.003 in experiment [1]; 0.017 in experiment [2]; 0.023 in experiment [3]; 0.029 in experiment [4]; 0.022 in experiment [5].
In the same order, the values of PSTPIP2 (UniProt Q9H939) are 0, -0.01, 0.046, 0 and 0.027.
As to PI4K2A (UniProt Q9BTU6), the log2 fold change is 0.028 in experiment [1]; 0.056 in experiment [2]; -0.007 in experiment [3]; -0.002 in experiment [4]; 0.001 in experiment [5].
The matching figures for PES1 (UniProt O00541): 0.027, 0.016, 0.019, 0.016 and 0.02.
The matching figures for PIK3C3 (UniProt Q8NEB9): -0.041, -0.032, -0.036, -0.014 and -0.114.
On to PRMT8 (UniProt Q9NR22), for which the log2 fold change was -0.016 in experiment [1]; 0.031 in experiment [2]; 0.01 in experiment [3]; -0.041 in experiment [4]; -0.147 in experiment [5].
